Laboratory results from PubChem BioAssay (EPA / NIEHS).
Several values for one entry are separate records, joined by “and”; a condition that tells them apart may be missing. Equal values may be shown once. Inconclusive results are not listed. Activity calls are given as the source filed them. How the source made its calls, unless noted: active means hit-call score of the fitted dose curve at least 0.9, where 1 is the maximum; inactive means score below 0.9.

System: Brachyury (BRA) Protein Expression, Deisenroth Lab, TBXT (gene 6862)
Experiment: CCTE_Deisenroth_DEVTOX-GLR_Pluri_BRA: CCTE's DevTox GLR-Pluri Assay Evaluation of Brachyury (BRA) Protein Expression, Deisenroth Lab (AID 2284429; active means hit-call score of the fitted dose curve at least 0.9, where 1 is the maximum)
Outline: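 Mesoderm readout after 48 h differentiation of human RUES2-GLR cells, dosed twice (24-h intervals) at 1 nM - 200 uM. BRA+ frequency from fluorescence imaging of fixed, nuclear-stained cells, DMSO-corrected.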
For `O=C(O)c1cccnc1`, the outcome was “inactive”.
With `O=C1NC(=O)C(c2ccccc2)(c2ccccc2)N1` the AC50 was 152 µM (active).
With `Cc1cn([C@H]2C=C[C@@H](CO)O2)c(=O)[nH]c1=O` the outcome was “inactive”.
With `CC(=O)CC(c1ccccc1)c1c(O)c2ccccc2oc1=O` (stereo not given) the outcome was “inactive”.

System: not listed separately
Experiment: CCTE_Deisenroth_DEVTOX-GLR_Pluri_CellCount: Viability Assessment in CCTE's DevTox GLR-Pluri Assay Evaluation of Total Cell Counts, Deisenroth Lab (AID 2284430)
Outline: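 Cytotoxicity readout: fluorescent nuclei counts by high-content imaging, expressed as percent change relative to 0.2% DMSO. Human RUES2-GLR pluripotent line differentiated 48 h, dosed twice at 24-h intervals across 1 nM - 200 uM (10 points).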
For `O=C(O)c1cccnc1`, the outcome was “inactive”.
With `O=C1NC(=O)C(c2ccccc2)(c2ccccc2)N1` the AC50 was 100 µM (active).
For `Cc1cn([C@H]2C=C[C@@H](CO)O2)c(=O)[nH]c1=O`, the outcome was “inactive”.
For `CC(=O)CC(c1ccccc1)c1c(O)c2ccccc2oc1=O` (stereo not given), the outcome was “inactive”.

System: TTR (gene 7276)
Experiment: CCTE_GLTED_hTTR_0.125uM: CCTE's human Transthyretin (hTTR) Inhibition Assay, with 0.125uM TTR, Great Lakes Toxicology and Ecology Division (GLTED) Lab (AID 2284431);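 further: hits lower the fluorescence signal relative to DMSO baseline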
Outline: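 Cell-free displacement of the fluorescent probe ANSA from human TTR (0.125uM) after 2 h incubation with test chemical. Fluorescence read at 380 nm excitation/475 nm emission; loss of signal fitted relative to DMSO baseline.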
In the case of `Cc1cc(Cc2ccc(N)c(C)c2)ccc1N`, the AC50 is reported as 9.71 µM (active).
In the case of `O=C1c2c(O)cccc2Cc2cccc(O)c21`, the AC50 is reported as 22 µM (active).
In the case of `CCCCCCCCCCCCCCOS(=O)(=O)O`, the AC50 is reported as 1.9 µM (active).
In the case of `O=C(NS(=O)(=O)/C=C/c1cccs1)c1ccc(F)cc1Br`, the AC50 is reported as 7.75 µM (active).
For `Cc1c(C)c2c(c(C)c1O)CCC(C)(COc1ccc(CC3SC(=O)NC3=O)cc1)O2` (stereo not given), the AC50 was 2.31 µM (active).
With `O=C(O)c1[nH]n(-c2ccc(S(=O)(=O)O)cc2)c(=O)c1N=Nc1ccc(S(=O)(=O)O)cc1` the AC50 was 17.8 µM (active).
With `CC(=O)CC(c1ccccc1)c1c(O)c2ccccc2oc1=O` (stereo not given) the AC50 was 7.34 µM (active) and 4.39 µM (active).
In the case of `O=Cc1ccccc1C=O`, the AC50 is reported as 0.121 µM (active).
For `O=C1OC(c2ccc(O)cc2)(c2ccc(O)cc2)c2ccccc21`, the AC50 was 0.056 µM (active).
In the case of `CCC(C)N(C)C(=O)c1cc2ccccc2c(-c2ccccc2Cl)n1` (stereo not given), the AC50 is reported as 27.1 µM (active).
In the case of `CCCCc1nc2cccnc2n1Cc1ccc(-c2ccccc2-c2nnn[nH]2)cc1`, the AC50 is reported as 7.22 µM (active).
For `S=c1[nH]c2ccccc2s1`, the AC50 was 4.06 µM (active).
